Experimental findings from the supplement of paper PMC3334620 are described below.

Whole data set: some 33,000 sequences, median “E-score (-0.5 to 0.5)” near -0.015, cut for the highest 2% near 0.3. Only a selection was taken, and the highest values are over-represented in it overall.

The test concerns the target T1, Abf1 (UniProt P14164).
T1 sequence: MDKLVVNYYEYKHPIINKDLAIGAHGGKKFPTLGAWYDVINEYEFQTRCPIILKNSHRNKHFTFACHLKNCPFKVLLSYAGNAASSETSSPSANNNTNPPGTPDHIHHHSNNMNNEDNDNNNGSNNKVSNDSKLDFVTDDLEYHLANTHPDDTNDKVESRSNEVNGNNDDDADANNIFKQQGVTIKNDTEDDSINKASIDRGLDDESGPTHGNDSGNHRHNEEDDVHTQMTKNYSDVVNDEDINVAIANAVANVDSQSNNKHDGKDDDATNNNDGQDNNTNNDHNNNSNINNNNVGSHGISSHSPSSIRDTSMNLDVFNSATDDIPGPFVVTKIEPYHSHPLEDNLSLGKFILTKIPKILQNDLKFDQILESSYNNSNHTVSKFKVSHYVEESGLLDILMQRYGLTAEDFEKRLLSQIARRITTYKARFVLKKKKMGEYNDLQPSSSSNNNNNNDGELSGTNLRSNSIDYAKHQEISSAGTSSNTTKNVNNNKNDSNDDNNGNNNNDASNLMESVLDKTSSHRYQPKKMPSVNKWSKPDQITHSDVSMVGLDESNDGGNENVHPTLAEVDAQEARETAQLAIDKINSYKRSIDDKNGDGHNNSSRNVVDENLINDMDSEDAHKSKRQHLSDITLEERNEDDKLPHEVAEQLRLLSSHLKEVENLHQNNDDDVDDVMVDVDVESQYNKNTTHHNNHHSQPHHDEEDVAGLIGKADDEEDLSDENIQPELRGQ
The test is described as follows: PBM E-score (8-mer binding enrichment) (E-score (-0.5 to 0.5)); higher = stronger / more preferred TF binding. Particulars: protein concentration: 200 nM; construct: GST-full length. The protocol:
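Universal 'all 10-mer' protein binding microarrays (Agilent AMADID 015681) probed with GST-tagged S. cerevisiae TFs (full-length or DBD) made by in vitro transcription/translation (PURExpress), about 100-200 nM. Bound TF was detected with fluorescent anti-GST. Each ungapped 8-mer (which stands for itself and its reverse complement) is scored by the PBM enrichment score (E-score), a modified Wilcoxon-Mann-Whitney statistic from -0.5 to +0.5, computed with the Universal PBM Analysis Suite. Scale: above 0.35 generally sequence-specific binding.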
For AGTCATTA, the “PBM E-score” value was 0.037.

For the sequence ACGCGCCT, the “PBM E-score” value amounted to -0.0785.

With CACGGACA, the “PBM E-score” value was 0.162.

Turning to GAGCCGTA, the “PBM E-score” value turned out to be 0.347.

Turning to CAGACCAA, the “PBM E-score” value turned out to be -0.132.

Take AGGCACGG: the “PBM E-score” value is 0.062.

Turning to CTTATCAC, the “PBM E-score” value stood at 0.369.

Consider GCGAGTGA, for which the “PBM E-score” value is 0.137.

Regarding CGATCACC, the “PBM E-score” value was 0.0211.

Regarding CGAGGATA, the “PBM E-score” value was 0.0582.

For ACGTGATC, the “PBM E-score” value turned out to be 0.261.

Take GGAGTGAA: the “PBM E-score” value is -0.0623.

As to TCGTGGAA, the “PBM E-score” value was 0.336.

With AGGCTCTA, the “PBM E-score” value is -0.247.

In the case of CGTAGAAC, the “PBM E-score” value amounted to 0.118.

On to ATACACGA, for which the “PBM E-score” value was 0.179.

For the sequence TAAATGCA, the “PBM E-score” value came to 0.0499.

Consider AAGAATGA, for which the “PBM E-score” value is 0.293.

Regarding GCCTAGAC, the “PBM E-score” value was -0.11.

Consider ACGGCGCG, for which the “PBM E-score” value was determined as 0.324.

Consider ATGCATAC, for which the “PBM E-score” value was determined as 0.0289.

In the case of GGGTGACA, the “PBM E-score” value is 0.257.

Regarding TCGACAAA, the “PBM E-score” value amounted to -0.0435.

Consider CCGATCCG, for which the “PBM E-score” value was -0.0938.

With CACAACGC, the “PBM E-score” value came out at -0.174.

Consider ATCATCAT, for which the “PBM E-score” value is 0.376.

Consider ACAGATTG, for which the “PBM E-score” value is -0.0933.

For the sequence ATACCGGC, the “PBM E-score” value was 0.0536.

Consider ATTGCACA, for which the “PBM E-score” value turned out to be 0.0349.

Take GCGATTTA: the “PBM E-score” value is 0.114.

On to GGTCATAC, for which the “PBM E-score” value is -0.0499.

With GCAATGAC, the “PBM E-score” value is 0.245.

On to CTCGTGCA, for which the “PBM E-score” value was determined as 0.124.

Take CGCCGTAG: the “PBM E-score” value was found to be 0.209.

CCGTAAGC: the “PBM E-score” value is 0.0521.

Turning to GCGTCGCA, the “PBM E-score” value worked out at -0.0267.

Take AAAATGAC: the “PBM E-score” value was 0.297.

Take AACGGCGC: the “PBM E-score” value amounted to 0.123.

Turning to GCGTCACA, the “PBM E-score” value was 0.02.

For GAGTGATA, the “PBM E-score” value was determined as 0.424.

On to TAGACGGA, for which the “PBM E-score” value stood at 0.122.

On to CGGACGAC, for which the “PBM E-score” value was 0.343.

As to GATGATGC, the “PBM E-score” value is 0.152.

Take AATCACGG: the “PBM E-score” value was 0.213.

Take GAGATCTA: the “PBM E-score” value was found to be -0.121.

On to TCGTGAGA, for which the “PBM E-score” value was 0.263.

On to CGATGAGA, for which the “PBM E-score” value came to 0.19.

In the case of GACGTATA, the “PBM E-score” value came to 0.249.

In the case of ACCCTAGG, the “PBM E-score” value came out at -0.07.

Consider AGGCTCTG, for which the “PBM E-score” value was -0.089.

For the sequence AGGGCGCC, the “PBM E-score” value was determined as -0.0691.

As for AAATATCC, the “PBM E-score” value was found to be 0.0659.

Consider CTCGTGCC, for which the “PBM E-score” value turned out to be -0.0761.

Take GCTGGTTA: the “PBM E-score” value was found to be -0.0104.

Consider ACACACGA, for which the “PBM E-score” value is 0.279.

As for CGTCGTCC, the “PBM E-score” value was 0.307.

On to GCTGGGTA, for which the “PBM E-score” value was -0.0116.

As for CGTGCGAG, the “PBM E-score” value was determined as 0.137.

Turning to AAGTGGTC, the “PBM E-score” value came out at -0.131.

Turning to AAGTGAGT, the “PBM E-score” value was found to be 0.0964.

Take CGTACTCA: the “PBM E-score” value was 0.304.

On to CGTACTAA, for which the “PBM E-score” value amounted to 0.329.

As to ACGTAGAA, the “PBM E-score” value came out at 0.108.

For the sequence GGACGATA, the “PBM E-score” value is 0.268.

For the sequence CTACGTGC, the “PBM E-score” value worked out at -0.0934.

For AATTCCAC, the “PBM E-score” value was 0.0539.

As to CTGGGTAA, the “PBM E-score” value is -0.0825.

Consider ACGTGGAA, for which the “PBM E-score” value was 0.118.

Take CTATGTCA: the “PBM E-score” value stood at 0.31.

GCATGACA: the “PBM E-score” value came to 0.207.

Take ATATACGG: the “PBM E-score” value stood at 0.339.

For CCGTAGAG, the “PBM E-score” value was 0.102.

Turning to CCTACGCC, the “PBM E-score” value stood at -0.0667.

On to CATTACGA, for which the “PBM E-score” value was found to be 0.128.

As to AACGACGG, the “PBM E-score” value came to 0.249.

CCGCGACG: the “PBM E-score” value came out at 0.32.

For the sequence GGGTGATA, the “PBM E-score” value came to 0.38.

With AAATATCG, the “PBM E-score” value worked out at 0.271.

AAAACGCA: the “PBM E-score” value is 0.00195.

ACGACGAT: the “PBM E-score” value amounted to 0.315.

For the sequence CGATATTC, the “PBM E-score” value stood at 0.225.

On to TACGGCAA, for which the “PBM E-score” value stood at 0.301.

For the sequence AGGTGATG, the “PBM E-score” value is 0.163.

Turning to CGGTGATA, the “PBM E-score” value was 0.334.

Consider ATACGGAT, for which the “PBM E-score” value was 0.297.

For CAGTGAAA, the “PBM E-score” value was determined as 0.0736.

Consider ACCAAGAA, for which the “PBM E-score” value was -0.00575.

For the sequence GGATCACC, the “PBM E-score” value is 0.247.

Regarding CATACTGA, the “PBM E-score” value worked out at -0.108.

Consider CCACCTAC, for which the “PBM E-score” value was -0.011.

In the case of GATGATAC, the “PBM E-score” value was determined as 0.297.

CGAGTGAC: the “PBM E-score” value came to 0.358.

For the sequence AGACCATC, the “PBM E-score” value is -0.195.

Take CATTGTGC: the “PBM E-score” value was -0.115.

Regarding ACGTCGAA, the “PBM E-score” value was 0.163.

Turning to AAGCCACG, the “PBM E-score” value was determined as 0.124.

For the sequence CGAATACG, the “PBM E-score” value came out at 0.189.

Take AACCGGGC: the “PBM E-score” value came to -0.103.

As for AAGCGGGC, the “PBM E-score” value was found to be -0.381.

With TGTACTAA, the “PBM E-score” value is 0.0702.

Consider GAACTTCC, for which the “PBM E-score” value came out at -0.12.

Regarding GAGTGCCA, the “PBM E-score” value came out at -0.212.

Regarding ATGTGACA, the “PBM E-score” value came to 0.288.

For CCACCTAG, the “PBM E-score” value was -0.225.

In the case of CACGTCAC, the “PBM E-score” value turned out to be 0.368.

With ACGACGGG, the “PBM E-score” value is 0.304.

In the case of TCTACCAA, the “PBM E-score” value is -0.0268.

On to CCGTACGC, for which the “PBM E-score” value was 0.241.

Turning to ACCTTTTG, the “PBM E-score” value was -0.00807.
